Assay results reported in PubChem BioAssay (EPA / NIEHS).
Inconclusive results are not listed. Calls of active or inactive are those of the source. How the source made its calls, unless noted: active means hit-call score of the fitted dose curve at least 0.9, where 1 is the maximum; inconclusive means response in the unintended direction; inactive means score below 0.9.

Assays:
[1] = read-out: UDP glucuronosyltransferase (UGT1A6), UGT1A6 (gene 54578); experiment: LTEA_HepaRG_UGT1A6: Life Technologies and Expression Analysis (LTEA) Assay for UDP glucuronosyltransferase (UGT1A6) using HepaRG (AID 2283539; active means hit-call score of the fitted dose curve at least 0.9, where 1 is the maximum; inactive means score below 0.9); settings: mRNA level, 48 h; actives raise or lower the signal
Method in brief: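 Endpoint is UGT1A6 transcript induction or loss in a human liver cell line, quantified by TaqMan qRT-PCR 48 h after dosing. Concentrations ran from 100 uM downward in half-log steps in 0.5% DMSO; activity was fitted in both directions versus vehicle.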

[2] = read-out: X-box binding protein 1 (XBP1), XBP1 (gene 7494); experiment: LTEA_HepaRG_XBP1: Life Technologies and Expression Analysis (LTEA) Assay for X-box binding protein 1 (XBP1) using HepaRG (AID 2283540; active means hit-call score of the fitted dose curve at least 0.9, where 1 is the maximum; inactive means score below 0.9); settings: mRNA level, 48 h; actives raise or lower the signal
Method in brief: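 Human HepaRG monolayers receive test chemical for 48 h across an eight-point half-log series starting at 100 uM. XBP1 mRNA gain or loss is scored against DMSO by qRT-PCR.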

[3] = LTEA_HepaRG_LDH_cytotoxicity: Cytotoxicity Assessment in the Life Technologies and Expression Analysis (LTEA) Assay (AID 2283563);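 on AC50: LDH activity released into spent culture medium as a marker of cell death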
Method in brief: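 Human HepaRG hepatic cells are treated with test chemicals for 48 h at up to 100 uM in 0.5% DMSO. Cytotoxicity is scored from medium LDH against the vehicle control.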

[4] = Tanguay_ZF_120hpf_MORT_legacy: (Legacy) Oregon State University Tanguay Lab 120 Hour Post-fertilization zebrafish Assay for Mortality (AID 2283633)
Method in brief: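 Mortality endpoint from a multiplexed whole-embryo zebrafish screen. Dechorionated wild-type embryos received compound at 6 hpf and remained under static exposure at 28C until 120 hpf, with death noted as a present/absent call.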

[5] = Tanguay_ZF_120hpf_YSE_legacy: (Legacy) Oregon State University Tanguay Lab 120 Hour Post-fertilization zebrafish Assay for Yolk Sac Edema (AID 2283634)
Method in brief: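 Readout: presence or absence of yolk sac edema at 120 hpf, fitted upward against DMSO controls. Exposure ran statically from 6 hpf in dechorionated embryos kept at 28C.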

[6] = Tanguay_ZF_120hpf_AXIS_legacy: (Legacy) Oregon State University Tanguay Lab 120 Hour Post-fertilization zebrafish Assay for Body Axis Malformation (AID 2283635);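 on AC50: potency for an increased fraction of larvae scored with body axis malformation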
Method in brief: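 Static 6–120 hpf chemical exposure of dechorionated wild-type 5D zebrafish, one per well at 28C; morphology endpoint scored binary at 120 hpf relative to DMSO control.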

[7] = Tanguay_ZF_120hpf_EYE_legacy: (Legacy) Oregon State University Tanguay Lab 120 Hour Post-fertilization zebrafish Assay for Eye Malformation (AID 2283636)
Method in brief: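 Read-out is binary presence or absence of eye malformation, scored by brightfield microscopy at 120 hpf. Single larvae were exposed from 6 hpf in embryo medium containing 0.64% DMSO, with DMSO as baseline.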

[8] = Tanguay_ZF_120hpf_SNOU_legacy: (Legacy) Oregon State University Tanguay Lab 120 Hour Post-fertilization zebrafish Assay for Snout Malformation (AID 2283637)
Method in brief: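 Snout malformation read as a yes/no call on brightfield images of 120 hpf larvae (Tropical 5D strain). Static exposure began at 6 hpf on dechorionated embryos in 0.64% DMSO, with gain of signal analysed versus DMSO controls.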

[9] = Tanguay_ZF_120hpf_OTIC_legacy: (Legacy) Oregon State University Tanguay Lab 120 Hour Post-fertilization zebrafish Assay for Otic Vesicle Malformation (AID 2283639)
Method in brief: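 Tropical 5D wild-type zebrafish embryos statically exposed in 0.64% DMSO at 28C until 120 hpf; 5uM trimethyltin chloride as positive control. Otic vesicle malformation scored present/absent by brightfield; dead embryos not scored; gain fitted versus DMSO.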

[10] = Tanguay_ZF_120hpf_BRAI_legacy: (Legacy) Oregon State University Tanguay Lab 120 Hour Post-fertilization zebrafish Assay for Brain Malformation (AID 2283641)
Method in brief: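 Brain malformation in Tropical 5D zebrafish was recorded as a binary endpoint after static compound exposure from early development to 120 hpf at 28C. Activity was analysed against DMSO as negative control.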

[11] = ATG_XTT_Cytotoxicity: Cytotoxicity Assessment in the Attagene TRANS-FACTORIAL HepG2 Assay (AID 2283584)
Method in brief: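 Transfect HepG2 with GAL4-UAS reporter units, dose compound, incubate 24 h, then measure viable cell number by XTT. Fit concentration response against DMSO baseline.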

[12] = Tanguay_ZF_120hpf_JAW_legacy: (Legacy) Oregon State University Tanguay Lab 120 Hour Post-fertilization zebrafish Assay for Jaw Malformation (AID 2283638)
Method in brief: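 Static waterborne exposure of dechorionated wild-type (Tropical 5D) zebrafish from 6 to 120 hpf at 28C, 0.64% DMSO vehicle; 5uM trimethyltin chloride served as positive control. Jaw morphology recorded as binary at 120 hpf.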

[13] = Tanguay_ZF_120hpf_PE_legacy: (Legacy) Oregon State University Tanguay Lab 120 Hour Post-fertilization zebrafish Assay for Pericardial Edema (AID 2283640)
Method in brief: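 Read-out is the presence or absence of pericardial edema at 120 hpf under brightfield, with gain of signal fitted against DMSO controls. Larvae (5D wild-type) were statically exposed at 28C with 0.64% final DMSO.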

[14] = TOX21_p53_BLA_p2_viability: Viability Assessment in the Tox21 HCT-116 p53 Agonism Beta-lactamase Assay, Phase 2 (AID 2283591);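 further: actives lower the ATP signal meaning cytotoxicity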
Method in brief: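 Cytotoxicity readout: CellTiter-Glo ATP luminescence, 30 min at room temperature, after the beta-lactamase read. Cells were HCT116 exposed 16 h at 37C to compounds pin-transferred at 217-fold dilution from DMSO stocks.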

[15] = biological target: Cellular tumor antigen p53 (Homo sapiens) (UniProt P04637); experiment: TOX21_p53_BLA_p2_ratio: Tox21 HCT-116 p53 Agonism Beta-lactamase Assay, Ratio, Phase 2 (AID 2283592)
Sequence of Cellular tumor antigen p53 (Homo sapiens) (P04637 whole entry, looked up): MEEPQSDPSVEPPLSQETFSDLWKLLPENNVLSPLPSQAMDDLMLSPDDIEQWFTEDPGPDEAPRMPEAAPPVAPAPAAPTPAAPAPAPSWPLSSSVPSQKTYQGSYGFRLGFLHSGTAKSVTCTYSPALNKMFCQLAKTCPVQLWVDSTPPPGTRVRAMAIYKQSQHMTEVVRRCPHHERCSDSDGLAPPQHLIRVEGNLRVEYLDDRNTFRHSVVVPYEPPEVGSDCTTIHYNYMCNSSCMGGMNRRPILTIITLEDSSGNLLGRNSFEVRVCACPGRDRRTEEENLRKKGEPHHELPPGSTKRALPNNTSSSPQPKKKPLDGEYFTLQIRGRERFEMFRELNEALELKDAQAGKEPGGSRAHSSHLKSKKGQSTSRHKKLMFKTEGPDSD
Method in brief: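 An inducible beta-lactamase reporter in HCT116 cells signals p53 pathway activation. After 16 h chemical exposure at 37C, cells load CCF4-AM substrate for 2 h at room temperature; activity is the cleaved/uncleaved emission ratio relative to DMSO.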

[16] = biological target: Cellular tumor antigen p53 (Homo sapiens) (UniProt P04637); experiment: TOX21_p53_BLA_p3_ratio: Tox21 HCT-116 p53 Agonism Beta-lactamase Assay, Ratio, Phase 3 (AID 2283596)
Method in brief: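 HCT116 p53-bla cells (4000/well) given compound in DMSO (217-fold dilution) after 5 h, incubated 16 h at 37C. CCF4-AM substrate 2 h at room temperature; 460/530 nm emission ratio, gain fitted against DMSO.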

[17] = TOX21_p53_BLA_p4_viability: Viability Assessment in the Tox21 HCT-116 p53 Agonism Beta-lactamase Assay, Phase 4 (AID 2283597);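 further: hits lower the luminescence signal meaning cytotoxicity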
Method in brief: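 Compound exposure of HCT116 cells lasts 16 h at 37C, 5% CO2, with DMSO stocks diluted 217-fold. Cellular ATP is then quantified by CellTiter-Glo luminescence after 30 min at room temperature.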

[18] = biological target: Cellular tumor antigen p53 (Homo sapiens) (UniProt P04637); experiment: TOX21_p53_BLA_p5_ratio: Tox21 HCT-116 p53 Agonism Beta-lactamase Assay, Ratio, Phase 5 (AID 2283599)
Method in brief: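 Beta-lactamase reporter ratio (blue 460 nm over green 530 nm, 405 nm excitation) after 2 h CCF4-AM loading, in HCT-116 cells exposed 16 h at 37 C to compounds pinned at 217-fold dilution. Increases relative to DMSO baseline scored.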

[19] = biological target: Cellular tumor antigen p53 (Homo sapiens) (UniProt P04637); experiment: TOX21_p53_BLA_p4_ratio: Tox21 HCT-116 p53 Agonism Beta-lactamase Assay, Ratio, Phase 4 (AID 2283601)
Method in brief: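 Signal is the blue/green (460nm/530nm) ratio of cleaved versus uncleaved CCF4-AM substrate, read after 2 h substrate loading. Cells were HCT116 carrying the p53-responsive beta-lactamase reporter, dosed 16 h at 37C, 5% CO2; CellTiter-Glo measured in parallel.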

[20] = TOX21_p53_BLA_p5_viability: Viability Assessment in the Tox21 HCT-116 p53 Agonism Beta-lactamase Assay, Phase 5 (AID 2283600)
Method in brief: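 Counter-readout for cytotoxicity: ATP-dependent luminescence from CellTiter-Glo, read in the beta-lactamase wells after 30 min at RT, following a 16 h compound exposure at 37C.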

Measured: AC50

COS(C)(=O)=O
inactive: [1] | [2] | [3] | [4] | [5] | [6] | [7] | [8] | [9] | [10]

Cc1ccc(S(=O)(=O)NC(=O)NN2CCCCCC2)cc1
inactive: [1] | [2] | [3] | [11] | [4] | [6] | [7] | [12] | [9] | [10]

OCc1ccccc1
inactive: [1] | [2] | [3] | [4] | [5] | [6] | [7] | [8] | [9] | [10]

NC(=O)N(O)[C@@H]1COc2cc(OCc3ccccc3)ccc21
inactive: [1] | [2] | [3] | [4] | [5] | [7] | [8] | [9] | [13] | [10]

C[C@]12C=CC(=O)C=C1CC[C@H]1[C@@H]3C[C@@H](O)[C@](O)(C(=O)CO)[C@@]3(C)C[C@H](O)[C@@]12F
not listed: [12] | [13] | [20]
inactive: all other assays above

CCCC(CCC)C(=O)O
inactive: [1] | [2] | [3] | [11] | [4] | [5] | [6] | [7] | [8] | [9] | [10]

NC(=O)NN=Cc1ccc([N+](=O)[O-])o1
not listed: [7] | [9] | [12] | [13]
inactive: all other assays above

CCOc1ccc2[nH]cc(C(=O)NCc3ccccc3)c(=O)c2n1
inactive: [1] | [2] | [3] | [4] | [5] | [6] | [7] | [8] | [9] | [10]

CCc1cccc(CC)c1N
not listed: [7] | [8] | [13] | [14] | [17]
inactive: all other assays above

CCCCCCOC(=O)CC(CC(=O)OCCCCCC)(OC(=O)CCC)C(=O)OCCCCCC
not listed: [8] | [14] | [15] | [16] | [17] | [18] | [19] | [20]
inactive: all other assays above

CCCCCCCCCCCCCCO
not listed: [2] | [12] | [18]
inactive: all other assays above

COc1cc(C(C)C)c2c(c1)S(=O)(=O)N(COc1cc(=O)n3cccc(OCCN4CCCCC4)c3n1)C2=O
inactive: [2] | [4] | [5] | [7] | [10]
active: [1] 19.9 µM | [3] 19.2 µM | [6] 32.4 µM | [8] 24.6 µM | [9] 15.3 µM

CC(C)CCCCCCOC(=O)C1CCCCC1C(=O)OCCCCCCC(C)C (stereo not drawn)
inactive: [1] | [2] | [3] | [4] | [5] | [7] | [8] | [13] | [10]

CC(C)C(=O)Nc1ccc([N+](=O)[O-])c(C(F)(F)F)c1
inactive: [3] | [11] | [4] | [5] | [6] | [7] | [8] | [9] | [13] | [10]
active: [1] 74.7 µM | [2] 12.2 µM

OCCOCCOCCO
not listed: [2] | [8] | [13] | [20]
inactive: all other assays above

CCCCCCCCN(C)C
not listed: [2] | [5] | [7] | [13] | [15] | [19]
inactive: all other assays above

NC(N)=O
inactive: [1] | [2] | [3] | [11] | [4] | [5] | [6] | [8] | [9]

CNC(C)=O
inactive: [1] | [2] | [3] | [11] | [4] | [6] | [8] | [13] | [10]

NNC(=O)c1ccncc1
not listed: [12] | [13] | [16] | [18]
inactive: all other assays above
